Assay results reported in the supplement of paper PMC10849652.
Targets with a hit are over-represented here; the source holds about 7,900 in all. About 0.6% of all pairs of compound and target were hits.

Legend:
Experiment in all cases: log2 fold change, soluble protein after heating vs DMSO (PISA); higher = thermal stabilisation; K562 cells, 10 uM, 30 min; active = over 0.2 and 3.5 SD of the protein, either way, in both replicates (recomputed)
ZW10 = ZW10 (UniProt O43264)
Outline: (§1)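 K562 cells at 2×10^6 cells/mL were treated with 10 μM compound for 30 min. Aliquots were heated for 3 min across 48°C-58°C, pooled, and extracted in PBS with 0.5% NP-40 at 4°C; soluble protein was the supernatant after 21,000xg for 90 min. Soluble protein was quantified by TMTpro 16plex LC-MS/MS with channel sums equalised, and reported as log2 fold change in thermal stability against DMSO controls, with values from duplicates.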

ZWILCH = ZWILCH (UniProt Q9H900)
Outline: as §1

ZYG11B = ZYG11B (UniProt Q9C0D3)
Outline: as §1

Measured: log2 fold change

Sequence of ZYG11B (Q9C0D3 whole entry, looked up): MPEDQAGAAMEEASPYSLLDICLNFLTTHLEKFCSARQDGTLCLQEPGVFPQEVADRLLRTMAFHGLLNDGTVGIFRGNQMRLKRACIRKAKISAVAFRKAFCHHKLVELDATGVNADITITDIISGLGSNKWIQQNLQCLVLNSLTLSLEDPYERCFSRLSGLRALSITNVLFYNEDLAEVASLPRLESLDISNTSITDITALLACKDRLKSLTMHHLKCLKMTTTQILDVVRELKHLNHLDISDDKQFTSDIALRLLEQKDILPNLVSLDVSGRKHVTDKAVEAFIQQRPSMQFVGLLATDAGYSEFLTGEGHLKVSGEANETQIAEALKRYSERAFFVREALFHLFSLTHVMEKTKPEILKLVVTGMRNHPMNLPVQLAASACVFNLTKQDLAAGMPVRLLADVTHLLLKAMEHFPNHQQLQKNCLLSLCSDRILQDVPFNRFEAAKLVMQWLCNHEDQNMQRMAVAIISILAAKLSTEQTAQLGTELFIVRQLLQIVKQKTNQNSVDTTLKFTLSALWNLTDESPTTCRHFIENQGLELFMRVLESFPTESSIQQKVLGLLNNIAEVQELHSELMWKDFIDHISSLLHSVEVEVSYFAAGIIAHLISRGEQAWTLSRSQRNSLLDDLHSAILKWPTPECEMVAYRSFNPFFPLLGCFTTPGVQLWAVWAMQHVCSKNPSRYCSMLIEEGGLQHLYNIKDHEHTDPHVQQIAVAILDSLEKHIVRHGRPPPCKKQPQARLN
Sequence of ZWILCH (Q9H900 whole entry, looked up): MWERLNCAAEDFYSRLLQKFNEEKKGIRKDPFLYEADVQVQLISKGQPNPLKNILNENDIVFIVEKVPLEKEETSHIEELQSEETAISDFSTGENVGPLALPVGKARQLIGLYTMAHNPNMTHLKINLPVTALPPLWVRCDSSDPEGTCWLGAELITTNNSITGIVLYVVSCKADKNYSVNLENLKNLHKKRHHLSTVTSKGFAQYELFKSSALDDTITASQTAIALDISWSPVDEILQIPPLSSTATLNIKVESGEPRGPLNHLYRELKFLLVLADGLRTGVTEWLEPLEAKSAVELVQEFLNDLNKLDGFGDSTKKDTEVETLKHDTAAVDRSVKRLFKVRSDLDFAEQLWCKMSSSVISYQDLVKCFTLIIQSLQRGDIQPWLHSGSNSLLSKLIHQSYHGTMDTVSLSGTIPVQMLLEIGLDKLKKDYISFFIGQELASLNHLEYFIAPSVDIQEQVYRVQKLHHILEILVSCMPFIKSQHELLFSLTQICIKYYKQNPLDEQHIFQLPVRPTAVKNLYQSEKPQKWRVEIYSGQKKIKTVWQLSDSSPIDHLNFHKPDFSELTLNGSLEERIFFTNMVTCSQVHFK
Sequence of ZW10 (O43264 whole entry, looked up): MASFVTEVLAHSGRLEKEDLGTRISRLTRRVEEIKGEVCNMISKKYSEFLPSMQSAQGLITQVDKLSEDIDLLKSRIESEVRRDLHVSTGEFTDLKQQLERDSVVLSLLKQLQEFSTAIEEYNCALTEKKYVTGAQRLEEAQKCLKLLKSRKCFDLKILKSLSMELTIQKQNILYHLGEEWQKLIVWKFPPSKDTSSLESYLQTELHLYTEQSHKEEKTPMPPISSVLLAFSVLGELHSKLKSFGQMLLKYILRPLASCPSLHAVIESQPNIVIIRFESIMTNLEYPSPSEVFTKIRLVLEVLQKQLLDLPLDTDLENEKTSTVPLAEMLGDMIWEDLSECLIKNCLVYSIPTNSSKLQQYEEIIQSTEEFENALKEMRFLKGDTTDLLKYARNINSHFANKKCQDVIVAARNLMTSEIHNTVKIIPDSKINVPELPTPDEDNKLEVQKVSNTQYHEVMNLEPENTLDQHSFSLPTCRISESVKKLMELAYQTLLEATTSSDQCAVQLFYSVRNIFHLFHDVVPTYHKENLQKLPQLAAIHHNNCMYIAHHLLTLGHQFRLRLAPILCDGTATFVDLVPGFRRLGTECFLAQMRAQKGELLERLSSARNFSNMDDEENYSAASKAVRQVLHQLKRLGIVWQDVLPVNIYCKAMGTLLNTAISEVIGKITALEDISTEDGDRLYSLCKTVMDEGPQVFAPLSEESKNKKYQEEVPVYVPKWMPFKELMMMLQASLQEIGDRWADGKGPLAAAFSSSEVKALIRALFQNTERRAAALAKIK

C[C@H](Nc1ncnc2nc[nH]c12)c1cc2cccc(Cl)c2c(=O)n1-c1ccccc1 [duvelisib]
inactive: ZW10 -0.002 | ZWILCH 0.044 | ZYG11B 0.062

CO[C@H]1C[C@@H]2CC[C@@H](C)[C@@](O)(O2)C(=O)C(=O)N2CCCC[C@H]2C(=O)O[C@H]([C@H](C)C[C@@H]2CC[C@H](n3cnnn3)[C@H](OC)C2)CC(=O)[C@H](C)/C=C(\C)[C@@H](O)[C@@H](OC)C(=O)[C@H](C)C[C@H](C)/C=C/C=C/C=C/1C [zotarolimus]
inactive: ZW10 0.023 | ZWILCH 0.046 | ZYG11B 0.024

CN1CC[C@H](c2c(O)cc(O)c3c(=O)cc(-c4ccccc4Cl)oc23)[C@H](O)C1 [alvocidib]
inactive: ZW10 -0.02 | ZWILCH -0.034 | ZYG11B -0.055

CC(C)c1cnn2c(NCc3ccccc3)cc(NCCCCCCN)nc12
inactive: ZW10 -0.213 | ZWILCH -0.107 | ZYG11B 0.058
